Results from PubChem BioAssay AID743279 (National Center for Advancing Translational Sciences (NCATS), 2014).
Hit rate of the full screen: of about 360,000 compounds, about 17,000 (4.7%) were called active. Inconclusive results (about 5%) are left out. The sample holds actives, similar compounds and a random draw of the others, so the mix is not that of the screen. Rule as the data show it: active = activity change below about -50%; inconclusive = mostly about -30% to -49%; inactive = weaker than that. Where a SMILES comes first, the peptide text is derived from it. The star is where a group is joined. Bz = O=C(c1ccccc1)*

Assay: qHTS for Inhibitors of Inflammasome Signaling: IL-1-beta AlphaLISA Primary Screen
Conditions: THP-1 LPS/ATP IL-1B secretion, 16 h; at 57.5 µM, active compounds read low
How it was run: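 Secreted IL-1B measured by AlphaLISA bead assay after 16 h compound exposure of THP-1 cells; compounds (final up to 57.5 uM) added 1 h before LPS (250 ng/mL) and ATP (1.25 mM) stimulation; lower signal means less secretion.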
% is scaled to controls: 0 for no effect and ±100 for the full control effect.

Activity change, inactive:
CCOC(=O)C1=CC[C@@H](c2ccccc2)N(S(=O)(=O)c2ccc(C)cc2)[C@H]1c1cccc(OC)c1 2.13%
CCCNC(=O)C1(C)CCCN(C(=O)c2cccc(OC(C)=O)c2C)C1 (stereo unspecified) 1.04%
COc1cc(/C=C2/C(=O)ON=C2C)ccc1OCc1cccc(F)c1 -6.27%
Cc1ccc(-c2nn(-c3ccccc3)cc2C(=O)NCCCN2CCCC2=O)cc1 0%
O=C1OC(Oc2ccc(Br)cc2)(c2ccccc2)c2ccccc21 (stereo unspecified) -13.8%
Cc1cccc(N2C(=O)c3ccc(C(=O)Nc4cccc(C(=O)O)c4)cc3C2=O)c1 10.8%
CCOc1ccc(C(=O)CCC(=O)Nc2ccncc2)cc1 2.33%
CCOC(=O)Cc1csc(NC(=O)CSc2ccc(Br)cc2)n1 35.1%
Cc1cc(NC(=O)CCC(=O)N(c2ccccc2)C(C(=O)NC2CCCC2)c2ccncc2)no1 (stereo unspecified) -1.05%
CN(C)c1ccc(C(CC(=O)O)C(=O)O)cc1 (stereo unspecified) 15%
CC12CCCCC1=CC(=O)CC2 (stereo unspecified) 13.3%
Cc1nn(C)cc1S(=O)(=O)N1CCN(c2ccc(F)cc2)CC1 1.55%
CCNC(=O)c1cc2c(c(-c3cccc(-c4cncnc4)c3)n1)[C@H](CCO)N(C(C)=O)C2 42.5%
COc1ccc2c(CC(=O)OCC(=O)NC(N)=O)coc2c1 0%
COc1ccccc1/C=C1\SC(=O)N(CCC(=O)N(C)C2CCS(=O)(=O)C2)C1=O (stereo unspecified) -15.1%
CCOc1ccccc1NC(=S)C(=C([O-])c1ccc2c(c1)OCCO2)[n+]1ccc(CC)cc1 3.49%
C[C@H]1CN([C@@H](C)CO)S(=O)(=O)c2ccc(Br)cc2O[C@H]1CN(C)C(=O)c1cnccn1 7.37%
COC(=O)c1ccc(Oc2nc(NC(C)C)nc(SC)n2)cc1 19.1%
Clc1cc(NC2CCCCC2)ncn1 35.9%
COCCNC(=O)CSc1nc(N)c(NC(=O)c2ccco2)c(=O)[nH]1 0.73%
CC(=O)c1ccc(NC(=O)C(C)NCc2ccc(Cl)cc2)cc1 (stereo unspecified) -14.8%
Cc1ccc([C@@H]2CC(=O)[C@@H]3CN(S(=O)(=O)c4ccc(C)cc4)[C@H](c4ccccc4F)C[C@@H]3N2S(=O)(=O)c2ccc(Cl)cc2)cc1 0%
COC(=O)c1c(C)[nH]c(C(=O)/C=C/c2ccc(Cl)cc2)c1C -3.64%
Cc1onc(C(=O)Nc2ccc3c(c2)OCO3)c1[N+](=O)[O-] -7.05%
CCOC(=O)c1ccc(COC(=O)CCc2nc(-c3ccccc3)c(-c3ccccc3)o2)cc1 31.5%
CCN(CC(=O)Nc1ccc(NC(C)=O)cc1)C(=O)C1CC(=O)N(c2ccc3c(c2)OCCO3)C1 (stereo unspecified) -4.3%
CS(=O)(=O)/C(C#N)=C/c1cccn1S(=O)(=O)c1ccc([N+](=O)[O-])cc1 -25.1%
CCOC(=O)CNc1nc(Cl)nc(Nc2ccc(OC)cc2OC)n1 -6.02%
C=CCc1ccccc1OCC(O)CN1CCN(CCO)CC1 (stereo unspecified) 9.73%
OC[C@@H]1CN(Cc2cccs2)C[C@H](n2cnc3c(NC4CCCC4)ncnc32)O1 -3.1%
Cn1c2c(c(=O)n(C)c1=O)C(c1cccc(F)c1)C(C#N)=C(N)O2 (stereo unspecified) 5.24%
O=C(COc1ccc(Cl)cc1)NCCS(=O)(=O)N1CCN(c2ccc(F)cc2)CC1 0.652%
CCC(C)CN1C(=O)CN(S(C)(=O)=O)CC1(C)C(=O)Nc1ccc2c(c1)OCCO2 (stereo unspecified) -19.9%
Cc1ccc2nc(SCc3nnc(-c4ccccc4[N+](=O)[O-])o3)c(C#N)cc2c1 24.6%
CCN1CCN(C(=O)CCN2C(=O)c3ccccc3C2=O)CC1 15.8%
Cc1c(NC(=O)Nc2ccccc2Cl)sc(=S)n1C -4.03%
CS(=O)(=O)N1CCCCC1c1cc(C(=O)NCc2ccccc2)no1 (stereo unspecified) -18.8%
CC1CN(C(=O)c2cccc(NS(=O)(=O)c3ccc(Br)cc3)c2)CC(C)O1 (stereo unspecified) 53%
O=C(NC(Cc1ccccc1)C(=O)N1CCCC1C(=O)O)c1ccccc1 (stereo not drawn) (Bz-Phe-Pro-OH; configuration not given here) 6.95%
CCCS(=O)(=O)N1CCC(CCOc2ccccc2)(C(=O)OCC)CC1 30.8%
C[C@H](CO)N1C[C@H](C)[C@@H](CN(C)C(=O)c2cccc(F)c2)Oc2cc(-c3cncnc3)ccc2S1(=O)=O 3.54%
CCC(C)NC(=O)c1ccc(NC(=O)CC2SC(N3CCCCC3)=NC2=O)cc1 (stereo unspecified) -15.8%
CCc1nc2ccc(C(=O)N3CCN(S(=O)(=O)CC)CC3)cn2c1N(C=O)CCC(C)C 36.3%
COc1cccc(CN(C)CC(=O)NCc2ccccc2Cl)c1OC 1.26%
Cc1ccc(NC(=O)CN2CCc3ccccc3C2)cc1 7.54%
CCCCCNC(=O)C1C(=O)Nc2ccccc2C(=O)N1C(C)(C)C (stereo unspecified) 6.47%
CC(C)Oc1cc(F)ccc1-c1cc(C(=O)Nc2ccc(F)cc2)[nH]n1 -25.4%
O=C(Nc1ccc2c(c1)OCCO2)C1c2ccccc2OCC(=O)N1Cc1ccccn1 (stereo unspecified) 18.3%
Cc1ccc(C(=O)NNC(=O)OC(C)(C)C)c(Cl)c1 -7.82%
FC(F)(F)c1ccccc1Cc1c(-c2ccccc2)nc2c3ccccc3ccn12 14.3%
CCOC(=O)c1c(NC(=O)COC(=O)c2ccc(S(=O)(=O)C(F)F)cc2)sc(C(=O)N(C)C)c1C -22%
O=S1(=O)CC(N2CCN(c3ccccn3)CC2)CN1Cc1ccc(F)cc1 (stereo unspecified) -7.1%
O=C(COC(=O)C1CCCO1)Nc1nc(-c2ccc(F)cc2)cs1 (stereo unspecified) -13.3%
CCc1nc2c(OCc3ccccc3)cccn2c1N(C)C(=O)c1ccco1 -17.3%
COc1cc(/C=C/C(=O)OCC(=O)c2ccccc2)cc(OC)c1OC 18.6%
O=C(NN=Cc1ccc2c(c1)CCC2)c1ccccc1O -24.6%
O=C1CCC/C=C\C[C@@H](CC(=O)N(CCO)Cc2ccccc2)C(=O)NCCO1 36.5%
CC(=O)Nc1cccc(-c2cc3nc(NCc4cccnc4)n(C)c(=O)c3s2)c1 -0.936%
O=C(NCCCN1CCOCC1)c1cn(-c2ccccc2)nc1-c1ccc(F)cc1 -7.44%
CC(=O)NC(C)(C)C1CC=C(C)/C(=N\O)C1 (stereo unspecified) 3.35%
O=C(CSc1cccc[n+]1[O-])c1ccc(-c2ccccc2)cc1 31.4%
Cc1ccc(S(=O)(=O)Nc2ccccc2CNc2c(C)n(C)n(-c3ccccc3)c2=O)cc1 -4.94%
COc1ccccc1C(=O)NC(=S)Nc1ccc(N2CCOCC2)cc1 -16.4%
Cc1nn(-c2ccccc2)c(C)c1/C=N/NC(=O)CSc1nc2ccccc2c(=O)n1-c1ccccc1 12%
COc1ccc(C2CC(=O)n3c(nc4ccccc43)S2)cc1OC (stereo unspecified) -17%
c1ccc(C2c3[nH]c4ccccc4c3CCN2Cc2cccn2-c2cccnc2)nc1 (stereo unspecified) 47.2%
O=C1c2ccccc2-c2ccccc2NC1O (stereo unspecified) 7.09%
COc1ccc(C(=O)NC(C)Cn2nc(C)cc2C)cc1OC1CCN(C(C)=O)CC1 (stereo unspecified) 0%
COCC1CCCCN1C(=O)c1cc(COc2ccc(C)c(C)c2)on1 (stereo unspecified) 22.6%
CC(=O)c1cc(CN2CCC(n3nccc3NC(=O)c3ccccc3Cl)CC2)cs1 -15.4%
CCOC(=O)c1ccccc1NC(=O)COC(=O)CCC(=O)N1CCOCC1 -2.88%
CC1CCCCC12NC(=O)N(CC(=O)OCC(=O)NCc1ccc(F)cc1)C2=O (stereo unspecified) 28%
O=C1NC[C@H](CCCCN2C[C@H](Cc3ccc(O)cc3)N(CCc3ccccc3)C(=O)C2=O)N(CCc2ccccc2)C1=O 4.59%
CCN1C(=O)[C@H]2[C@@H](c3ccccc3)N[C@]3(CCCN(Cc4ccc(C)cc4)C3=O)[C@H]2C1=O -7.34%
COc1cccc(CNC(=O)COC(=O)CN2C(=O)NC3(CCCCC3C)C2=O)c1 (stereo unspecified) 8.38%
O=C(COc1ccccc1F)Nc1nc(-c2ccccn2)cs1 33.3%

Activity change, active:
CC(Nc1nc(N2CCCC2)nc2ccccc12)c1ccccc1 (stereo unspecified) -80.2%
CC1(C)CCSC(/C=C/c2ccccc2)=N1 -102%
COCCNC(=O)/C(C#N)=C/c1nc(N(C)C)n(-c2ccc(F)cc2)c1Cl -69.9%
Cc1cccc(NC(=O)c2ccc([N+](=O)[O-])o2)c1 -102%
CN(C)c1ccc(/C=C/C(=O)c2ccc(C(C)(C)C)cc2)cc1[N+](=O)[O-] -95.8%
COc1cccc(CNC(=O)CN2C(=O)NC(Cc3ccccc3)(c3ccccc3)C2=O)c1 (stereo unspecified) -58.8%
[O-][n+]1onc2c1CCc1[nH]c(-c3ccccc3)nc1-2 -66.3%
COc1ccc2oc(=O)c(C(=O)N3CCCc4ccccc43)cc2c1 -74%
Cc1c(C#N)c(NC(=O)c2ccccc2)n(Cc2ccccc2)c1C -78.4%
COc1ccc(-c2csc(Nc3ccccn3)n2)cc1 -86.3%
NS(=O)(=O)c1ccc(CNC(=O)c2cccc(Oc3ccccc3)c2)cc1 -74.2%
O=S(=O)(Nc1ccc(O)c2ccccc12)c1ccc(OC(F)(F)F)cc1 -70.3%
O=S(=O)(NCC1CCCO1)c1cnc(Cl)c(Cl)c1 (stereo unspecified) -65.5%
CC(=O)c1ccc(NC(=O)c2sc3nc4n(c(=O)c3c2C)CCCCC4)cc1 -59.8%
CCN(CCCNC(=O)CSc1cc(=O)n(C)c2cc(Cl)ccc12)Cc1ccccc1 -66.3%
COc1ccc(/C=C(\C#N)c2c[nH]c3ccccc23)cc1 -102%
CCOC(=O)c1c(-c2ccccc2)oc2cc(Br)c(O)c(C=O)c12 -98%
O=[N+]([O-])/C=C/c1ccc2c(ccn2Cc2ccccc2)c1 -90.5%
CCN1CCCC1CNc1ncnc2c1[nH]c1ccc(F)cc12 (stereo unspecified) -94.3%
COc1ccc(CCn2c(=N)c(C(=O)NCc3ccco3)cc3c(=O)n4cccc(C)c4nc32)cc1 -53.7%
